The target of test [1] is Albumin (Bos taurus) (UniProt P02769). Nature of the test: bovine serum albumin binders on microarray, profiling panel, artefact control for SMM control protein annotation, biochemical, small-molecule microarray, Alexa647 label, 635/667 nm fluorescence (AID 1118).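 Further: score merges 667 nm emission intensity and signal-to-noise per printed compound spot.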 To be noted: BSA-A647 binding, fluorescence 635 nm, higher = more signal.
Test [2] in a line: small-molecule microarray binders of probe aXIP, primary screen, biochemical, NeuroSMM set, 635/667 nm fluorescence (AID 1119).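 Further: probe is the protein aXip251-270 applied at 1 µg/mL to compound-printed slides; binding of probe to printed compounds measured as 667 nm fluorescence plus signal to noise.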 As to conditions: higher = more signal, called active from +8 up or from −8 down.
The nature of test [3]: small-molecule binders of probe aNOTCH3, primary screen, biochemical, small-molecule microarray, 635/667 nm fluorescence (AID 1120).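 Further: probe is a biotin-tagged antibody raised against NOTCH3 rather than NOTCH3 protein; score merges spot fluorescence near 667 nm with spot signal to noise.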 To be noted: higher = more signal.
Test [4] can be described thus: small-molecule binders of probe aNOTCH2, primary screen, biochemical, small-molecule microarray, 635/667 nm fluorescence (AID 1121).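 Further: score merges feature fluorescence read at 667 nm with its signal to noise.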 To be noted: higher = more signal.
Test [5] concerns the target Carbonic anhydrase 2 (Homo sapiens) (UniProt P00918). Nature of the test: CAII small-molecule binders, profiling panel, biochemical, small-molecule microarray, Alexa647-labelled CAII (AID 1122). As to conditions: CAII-A647 binding fluorescence, higher = more signal.
Test [6] is described as follows: COS7 lysate on small-molecule microarray, probe aHis, 635 nm (AID 1123).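 Further: z-score combines 667nm fluorescence intensity with signal-to-noise per printed compound spot.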 As to conditions: COS7 cell lysate, fluorescence, higher = more signal.
Test [7] can be described thus: compound binding in COS7 lysate, probe aLAP1, primary screen, cell lysate, small-molecule microarray (AID 1124).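 Further: lysate comes from COS7 cells expressing LAP1 and is applied at 0.3 µg/mL; score merges spot fluorescence near 667 nm with signal-to-noise over triplicate slides.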 As to conditions: probe aLAP1, fluorescence, higher = more signal.
For test [8], the system named is Sam68 (KHDRBS1). The test can be described thus: Sam68 small-molecule binders, primary screen, biochemical, small-molecule microarray, 635 nm fluorescence (AID 1125).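 Further: score merges 667 nm channel intensity with signal to noise over triplicate slides.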 As to conditions: small-molecule microarray binding, higher = more signal.
For test [9], the system named is Chordin-like protein 2 (CHRDL2). The test can be described thus: CHRDL2 small-molecule binders, primary screen, biochemical, small-molecule microarray, 635 nm fluorescence (AID 1126).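 Further: printed compound slides probed with Chrdl2 protein at 4 µg/mL for 1 h at 4 C; score merges 667 nm emission intensity with signal to noise over three replicate slides.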 To be noted: small-molecule microarray binding, fluorescence 635 nm; higher = more signal.
Test [10] has as its target Concanavalin-A (Canavalia ensiformis) (UniProt P02866). Nature of the test: ConA small-molecule binders, primary screen, artefact control for SMM control protein annotation, biochemical, small-molecule microarray, Alexa647 label, 635 nm (AID 1127).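 Further: z combines 667 nm emission intensity with signal-to-noise across three replicate slides.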 As to conditions: ConA-A647 binding fluorescence, higher = more signal.
The nature of test [11]: anti-His antibody binders, primary screen, artefact control for SMM control protein annotation, biochemical, small-molecule microarray, 635 nm fluorescence (AID 1128).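 Further: score merges feature fluorescence with signal-to-noise for each printed compound spot.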 As to conditions: anti-His Alexa647 antibody binding, higher = more signal.
Test [12] has as its system Human papillomavirus type 1a E7 protein (residues 1-88). Nature of the test: HPV1a E7 small-molecule binders, primary screen, biochemical, small-molecule microarray, residues 1-88, 635 nm (AID 1129). To be noted: small-molecule microarray binding, fluorescence 635 nm; higher = more signal.
Test [13] deals with Focal adhesion kinase 1 (Homo sapiens) (UniProt Q05397). Nature of the test: small-molecule microarray binders of FAK, primary screen, biochemical, 635/667 nm fluorescence, BSA, DTT (AID 1130).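 Further: composite of spot emission at 667 nm and signal to noise over triplicate slides.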 As to conditions: PTK2 binding, 635 nm fluorescence, higher = more signal.
Sequence of Focal adhesion kinase 1 (Homo sapiens) (Q05397 whole entry, looked up): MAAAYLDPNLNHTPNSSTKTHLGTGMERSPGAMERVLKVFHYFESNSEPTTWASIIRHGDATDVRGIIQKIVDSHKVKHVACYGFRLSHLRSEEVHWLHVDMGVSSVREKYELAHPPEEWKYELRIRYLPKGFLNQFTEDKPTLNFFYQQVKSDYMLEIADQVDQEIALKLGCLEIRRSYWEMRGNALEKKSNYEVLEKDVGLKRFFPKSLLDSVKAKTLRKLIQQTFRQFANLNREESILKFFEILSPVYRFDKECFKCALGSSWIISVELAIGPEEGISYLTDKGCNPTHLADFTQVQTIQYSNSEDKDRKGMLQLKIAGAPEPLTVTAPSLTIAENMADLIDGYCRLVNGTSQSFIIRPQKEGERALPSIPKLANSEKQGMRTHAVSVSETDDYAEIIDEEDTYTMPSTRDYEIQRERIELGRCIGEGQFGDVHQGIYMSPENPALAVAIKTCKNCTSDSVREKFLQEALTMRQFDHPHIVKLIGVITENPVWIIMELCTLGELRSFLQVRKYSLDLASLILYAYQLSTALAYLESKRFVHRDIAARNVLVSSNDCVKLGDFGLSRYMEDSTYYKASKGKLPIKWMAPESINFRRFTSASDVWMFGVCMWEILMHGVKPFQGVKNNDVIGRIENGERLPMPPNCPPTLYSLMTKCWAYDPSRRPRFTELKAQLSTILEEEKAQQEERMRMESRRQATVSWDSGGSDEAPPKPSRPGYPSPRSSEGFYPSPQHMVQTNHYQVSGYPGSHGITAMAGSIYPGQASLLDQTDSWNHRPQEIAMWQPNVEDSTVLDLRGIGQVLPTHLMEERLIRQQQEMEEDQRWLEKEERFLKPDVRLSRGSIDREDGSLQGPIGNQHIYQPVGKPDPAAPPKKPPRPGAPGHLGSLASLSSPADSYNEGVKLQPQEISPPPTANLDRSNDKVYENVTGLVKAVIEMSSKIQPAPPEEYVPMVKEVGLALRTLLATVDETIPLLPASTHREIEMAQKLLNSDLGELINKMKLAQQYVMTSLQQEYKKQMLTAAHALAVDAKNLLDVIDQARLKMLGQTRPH
For test [14], the system named is Fibrinogen (Alexa647-labelled). Nature of the test: fibrinogen binders on compound microarrays, profiling panel, artefact control for SMM control-protein annotation, biochemical, small-molecule microarray, 635/667 nm fluorescence (AID 1131).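 Further: z-score merges 667 nm fluorescence with per-spot signal-to-noise over triplicate slides.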 To be noted: fibrinogen-A647 binding fluorescence, higher = more signal.
The target of test [15] is Follistatin (Homo sapiens) (UniProt P19883). The test can be described thus: follistatin binders on small-molecule microarrays, primary screen, biochemical, small-molecule microarray, 635/667 nm fluorescence (AID 1132). To be noted: FST binding, 635 nm fluorescence, higher = more signal.
Sequence of Follistatin (Homo sapiens) (P19883 whole entry, looked up): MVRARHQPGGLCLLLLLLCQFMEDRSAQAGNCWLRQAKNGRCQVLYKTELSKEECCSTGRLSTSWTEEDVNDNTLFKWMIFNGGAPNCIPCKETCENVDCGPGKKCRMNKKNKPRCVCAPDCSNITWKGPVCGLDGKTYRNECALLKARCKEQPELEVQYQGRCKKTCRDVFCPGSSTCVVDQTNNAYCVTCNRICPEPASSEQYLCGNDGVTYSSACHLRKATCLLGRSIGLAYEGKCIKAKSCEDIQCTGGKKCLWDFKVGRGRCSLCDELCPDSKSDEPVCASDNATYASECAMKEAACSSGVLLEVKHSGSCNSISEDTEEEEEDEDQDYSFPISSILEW
The target of test [16] is Fibroblast growth factor 2 (Homo sapiens) (UniProt P09038). Nature of the test: FGF2 binders on small-molecule microarrays, primary screen, biochemical, small-molecule microarray, 635/667 nm fluorescence (AID 1133). To be noted: small-molecule microarray binding, FGF2, fluorescence 635/667; higher = more signal.
Sequence of Fibroblast growth factor 2 (Homo sapiens) (P09038 whole entry, looked up): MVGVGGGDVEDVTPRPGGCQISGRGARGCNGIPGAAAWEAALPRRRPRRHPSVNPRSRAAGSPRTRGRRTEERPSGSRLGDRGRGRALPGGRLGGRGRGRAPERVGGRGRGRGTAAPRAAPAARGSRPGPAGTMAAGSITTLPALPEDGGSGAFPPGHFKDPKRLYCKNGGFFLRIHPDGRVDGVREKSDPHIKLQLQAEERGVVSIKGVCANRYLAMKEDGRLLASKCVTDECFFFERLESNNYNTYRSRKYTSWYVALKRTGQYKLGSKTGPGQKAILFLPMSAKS
The nature of test [17]: mitochondrial membrane potential change in A549 cells, profiling panel, cell-based, JC-1 fluorescence, basal, 24 h, 100 nL (AID 1138).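 Further: A549 lung adenocarcinoma cells under basal conditions with no added stimulus; test concentration not given here.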 As to conditions: higher = more signal.
The subject of test [18] is Lefty1. The test can be described thus: Lefty1 binders on small-molecule microarrays, primary screen, biochemical, small-molecule microarray, 635/667 nm fluorescence (AID 1139). As to conditions: small-molecule microarray binding, fluorescence 635/667; higher = more signal.
In test [19] the test system is wheat germ agglutinin (Triticum aestivum), Alexa647-labelled. Nature of the test: wheat germ agglutinin binders on compound microarrays, profiling panel, artefact control for SMM control-protein annotation, biochemical, small-molecule microarray, 635/667 nm fluorescence (AID 1140).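 Further: score merges 667 nm feature emission with signal to noise over triplicate slides.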 As to conditions: WGA-A647 binding, 635 nm fluorescence, higher = more signal.
Test [20] deals with Luciferin 4-monooxygenase (Photinus pyralis) (UniProt P08659). The test can be described thus: firefly luciferase enzyme inhibitors, primary screen, biochemical, luminescence, purified enzyme, 2006 set (AID 1141).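 Further: cell-free assay with purified firefly luciferase at 100 ng per well in PBS; test concentration not given here.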 To be noted: SteadyGlo luminescence, 30 min, higher = more signal, called active from +8 up or from −8 down.
Sequence of Luciferin 4-monooxygenase (Photinus pyralis) (P08659 whole entry, looked up): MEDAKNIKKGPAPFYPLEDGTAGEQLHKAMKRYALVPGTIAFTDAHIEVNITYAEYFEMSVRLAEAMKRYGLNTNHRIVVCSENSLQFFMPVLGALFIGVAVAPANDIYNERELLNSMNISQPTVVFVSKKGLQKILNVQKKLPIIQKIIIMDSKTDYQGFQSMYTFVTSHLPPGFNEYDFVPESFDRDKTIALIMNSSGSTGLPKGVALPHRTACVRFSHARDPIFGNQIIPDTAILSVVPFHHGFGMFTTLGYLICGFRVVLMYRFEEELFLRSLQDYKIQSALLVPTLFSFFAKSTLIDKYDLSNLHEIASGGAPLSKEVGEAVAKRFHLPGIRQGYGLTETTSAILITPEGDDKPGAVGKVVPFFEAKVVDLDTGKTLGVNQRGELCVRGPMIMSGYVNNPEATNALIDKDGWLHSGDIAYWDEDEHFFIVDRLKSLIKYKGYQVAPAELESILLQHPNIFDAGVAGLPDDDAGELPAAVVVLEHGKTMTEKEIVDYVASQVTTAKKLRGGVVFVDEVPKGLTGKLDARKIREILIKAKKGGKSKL

Each structure is given as a SMILES string. Calls of active or inactive are those of the source.

Sequence of Concanavalin-A (Canavalia ensiformis) (P02866 whole entry, looked up): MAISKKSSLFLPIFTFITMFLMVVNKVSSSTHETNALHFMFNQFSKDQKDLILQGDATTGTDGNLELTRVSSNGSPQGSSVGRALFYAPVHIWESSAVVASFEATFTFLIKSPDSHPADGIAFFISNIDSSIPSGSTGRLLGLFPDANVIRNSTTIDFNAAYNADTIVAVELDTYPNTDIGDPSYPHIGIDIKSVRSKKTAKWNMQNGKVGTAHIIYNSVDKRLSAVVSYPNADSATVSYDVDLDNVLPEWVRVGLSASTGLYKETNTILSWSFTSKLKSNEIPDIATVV
Sequence of Albumin (Bos taurus) (P02769 whole entry, looked up): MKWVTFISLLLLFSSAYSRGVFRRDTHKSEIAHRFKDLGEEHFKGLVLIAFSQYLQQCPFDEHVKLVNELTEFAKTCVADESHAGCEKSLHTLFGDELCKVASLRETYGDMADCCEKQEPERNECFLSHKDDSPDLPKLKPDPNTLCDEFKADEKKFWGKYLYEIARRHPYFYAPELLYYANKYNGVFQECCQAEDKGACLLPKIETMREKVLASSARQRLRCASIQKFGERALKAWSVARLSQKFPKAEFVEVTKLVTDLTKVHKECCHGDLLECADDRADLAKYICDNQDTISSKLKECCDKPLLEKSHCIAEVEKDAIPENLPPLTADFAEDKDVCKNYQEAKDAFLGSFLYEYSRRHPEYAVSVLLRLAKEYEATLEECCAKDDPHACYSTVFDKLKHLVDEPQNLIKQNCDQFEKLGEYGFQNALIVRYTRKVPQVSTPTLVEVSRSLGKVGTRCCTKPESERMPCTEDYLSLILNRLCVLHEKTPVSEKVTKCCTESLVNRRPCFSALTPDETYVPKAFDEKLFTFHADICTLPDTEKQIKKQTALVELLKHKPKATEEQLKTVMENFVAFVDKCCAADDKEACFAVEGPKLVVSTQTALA

In the case of `CCOC(=O)C[C@H]1[C@H](OC(=O)c2cc3ccccc3oc2=O)[C@@H](NC(=O)c2ccc3ccccc3n2)c2cc(OCCCO)ccc2N1C(=O)c1ccccc1`, the composite z-score is 0.328 in test [1]; 0.154 in [3]; -0.0424 in test [4]; 0.639 in test [5]; 0.476 in test [6]; 0.668 in test [7]. For the same molecule, the composite z-score was 0.604 in test [8]; 0.789 in test [9]; 0.728 in test [10]; 1.06 in test [11]; 0.803 in [12]; 0.513 in test [13]. In addition, the composite z-score in [14] was found to be 0.584; in test [15] it was 1.14; in test [16], 1.23; in test [18], 0.606; in test [19] it was 0.354. Besides, in [2], the composite Z-score was 0.946 (inactive). Besides, the values for the z-score in test [17] and in [20] were -0.837 and 0.497 (inactive), respectively.
Consider `CCCNC(=O)[C@@H]1c2ccccc2C(=O)N(c2ccc(C)cn2)[C@H]1c1ccc(CO)cc1`, for which the composite z-score in [1] is 0.206; in test [3], -0.305; in [4], -0.109; in test [5], 0.769; in [6] it was -0.018; in [7], -0.514. Besides, the composite z-score in test [8] is -0.646; in test [9], -0.382; in test [10], -0.984; in test [11], 0.63; in [12] it was -0.38; in test [13] it was 0.14. The composite z-score is -0.367 in [14]; 0.316 in test [15]; 0.398 in test [16]; -0.981 in test [18]; -0.273 in [19]. Also, in test [2], the composite Z-score is -0.207 (inactive). Also, the z-score in [17] is -0.307; in test [20], 0.544 (inactive).
With `CCOC(=O)[C@H](Cc1ccccc1)NC(=O)CCC1CC(OC(=O)NCc2ccc3c(c2)OCO3)CC2(CCCC(COC(=O)NCc3ccccc3)O2)O1` (stereo not given in full), the composite z-score in [1] was 0.3; in test [3], 0.0437; in test [4], -0.0728; in [5] it was 0.373; in [6], 0.248; in test [7], 0.0766. Also, the composite z-score is 1.06 in test [8]; 0.261 in [9]; 0.915 in [10]; 1 in test [11]; 1.12 in test [12]; -0.108 in test [13]. In addition, the composite z-score in [14] worked out at 0.347; in test [15], 0.725; in [16] it was 0.69; in [18] it was 0.688; in [19], 0.335. Also, the composite Z-score in test [2] was 0.255 (inactive). The z-score in [17] is 1.64; in test [20], 0.66 (inactive).
Turning to `CC(CCC(=O)OC[C@H]1O[C@H](C#Cc2ccccc2)C=C[C@@H]1Oc1ccc(C)cc1)=NOC[C@@H](O)[C@H]1O[C@@H]2OC(C)(C)O[C@@H]2[C@H]1O`, the composite z-score in [1] was -0.326; in [3] it was -0.2; in test [4], -0.187; in test [5], -0.023; in test [6], -0.282; in test [7] it was 0.137. For the same molecule, the composite z-score was 0.14 in test [8]; -0.532 in test [9]; -0.614 in test [10]; 0.418 in test [11]; -0.106 in test [12]; 0.0116 in test [13]. In addition, the composite z-score is -0.38 in [14]; -0.382 in test [15]; -0.448 in test [16]; 0.131 in test [18]; -0.604 in [19]. In addition, the composite Z-score in [2] was -0.404 (inactive). For the same molecule, the results for the z-score in test [17] and in [20] were 0.343 and 0.29 (inactive), respectively.
In the case of `C=CC[C@@H]1C=C[C@H](ON=C(C)CCN2CCc3nc(CC)c(CC)cc3C2)[C@@H](CO)O1`, the composite z-score in test [1] was 0.7; in [3] it was 0.325; in test [4], -0.131; in [5], 0.221; in test [6] it was 0.226; in test [7] it was 0.38. Also, the composite z-score in test [8] was 0.822; in test [9] it was 0.971; in test [10], -0.442; in test [11], 0.242; in [12], -0.202; in test [13], -0.191. For the same molecule, the composite z-score was -1.5 in [14]; 1.3 in test [15]; 0.466 in [16]; 1.48 in test [18]; 0.0749 in [19]. The composite Z-score in test [2] is -2.12 (inactive). Further, the z-score was 2.17 in [17] and 0.624 (inactive) in test [20].
Take `O=C(NN=C1C[C@@H](O)[C@@H](O)[C@@H]2[C@@H]3C(=O)N(c4ccc(F)cc4F)C(=O)[C@@H]3CC[C@@H]12)OCc1ccccc1`: the composite z-score in test [1] is 0.458; in test [3] it was 0.0952; in test [4] it was -0.123; in test [5], 0.129; in test [6], 0.229; in test [7] it was 0.3. Also, the composite z-score in test [8] was 0.661; in test [9], 0.272; in test [10], 0.247; in test [11], 0.419; in test [12] it was 0.117; in test [13], -0.179. Besides, the composite z-score in test [14] is 0.723; in test [15] it was 0.385; in [16], -0.191; in [18], 0.341; in test [19] it was 0.336. In addition, the composite Z-score in [2] is -0.662 (inactive). In addition, the z-score was -0.281 in test [17] and 0.894 (inactive) in test [20].

(Values after PubChem BioAssay.)
